Experiment [1] relates to DLD1. Put plainly: cell viability (CellTiter-Glo) relative to plate median (fraction of plate median); higher = more viable cells. The note with it: 5 µM; treatment time 24 h; reporter: 7TFP. A digest of the protocol: (§1)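 After seeding in 384-well plates, colorectal cancer cell lines carrying stable lentiviral TCF/Wnt firefly luciferase reporters (7TFP or TCF4/Wnt) were left 24 h. Library compounds were then added at a final 5 µM for 24 h. A Tecan F500 reader measured firefly luciferase or CellTiterGlo luminescence on parallel plates, with each well normalised to the plate median by webcellHTS2 (additive, no log transformation), and two independent replicates averaged.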

Another experiment deals with HCT116. The experiment is described as above. The note with it: 5 µM; treatment time 24 h; reporter: TCF4/Wnt. A digest of the protocol: as §1
Experiment [2] concerns SW480. The description is as above. The conditions noted are these: 5 µM; treatment time 24 h; reporter: 7TFP. Summed up: as §1
For experiment [3], the system named is DLD1. As to the kind of experiment: TCF/Wnt firefly luciferase reporter signal relative to plate median (fraction of plate median); higher = higher Wnt reporter signal. The note with it: 5 µM; treatment time 24 h; reporter: 7TFP. A digest of the protocol: as §1
(A reporter such as luciferase makes a cellular process visible.)

The subject of experiment [4] is SW480. Described as above. The note with it: 5 µM; treatment time 24 h; reporter: 7TFP. Summed up: as §1

Values joined by “and” are separate entries in the source; they are usually repeats but may differ in a detail not shown here. Equal values may be shown once. ± gives the standard deviation of the averaged measurements.

Turning to `O=S(=O)(O)CCS`, the cell viability in the experiment on DLD1 [1] worked out at 1.01 ± 0.058; in the experiment on HCT116, 1.06 ± 0.014; in the experiment on SW480 [2], 1.02 ± 0.054. Further, the “TCF/Wnt firefly luciferase reporter signal” value worked out at 1.01 ± 0.19 in the experiment with DLD1 [3] and 1.1 ± 0.028 in the experiment on SW480 [4].
The like results for `C[C@]12CC[C@@H]3c4ccc(O)cc4CC[C@H]3[C@@H]1CC[C@@H]2O` were, in that order, 0.914 ± 0.11, 1.01 ± 0.098, 0.949 ± 0.024, 1.07 ± 0.092 and 1.02 ± 0.021.
On the same counts, the results for `CC(=O)Oc1ccc2c(c1OC(C)=O)OCC1(O)Cc3c(cc(OC(C)=O)c(OC(C)=O)c3OC(C)=O)C21` (stereo not given) are 0.96 ± 0.017, 1.02 ± 0.074, 0.959 ± 0.059, 0.939 ± 0.05 and 0.9105 ± 0.0064.
The like results for `CC(=O)OC1CCC2(C)C(=CCC3C2CCC2(C)C(C(C)CCCC(C)C)CCC32)C1` (stereo not given) were, in that order, 1.04 ± 0.021, 1.05 ± 0.12, 0.964 ± 0.051, 1.11 ± 0.19 and 1.11 ± 0.15.
Regarding `COc1cc(C(N)=O)ccc1O` [4-Hydroxy-3-methoxy-benzoic acid amide, Vanillic acid amide], the cell viability with DLD1 [1] came to 0.953 ± 0.032; with HCT116 it was 1.125 ± 0.0071; in the experiment on SW480 [2] it was 1.06 ± 0.014. The entries for the “TCF/Wnt firefly luciferase reporter signal” value in the experiment with DLD1 [3] and in the experiment on SW480 [4] were 1.06 ± 0.086 and 0.942 ± 0.064, respectively.
In the case of `Cc1cc(C(C)(C)CC(C)(C)C)ccc1OCCOCC[N+](C)(C)Cc1ccccc1`, the cell viability in the experiment on DLD1 [1] was determined as 1.02 ± 0.069; in the experiment on HCT116 it was 0.977 ± 0.076; in the experiment on SW480 [2], 1.08 ± 0.014. The “TCF/Wnt firefly luciferase reporter signal” value was 0.87 ± 0.061 in the experiment with DLD1 [3] and 0.909 ± 0.028 in the experiment with SW480 [4].
With `CCC[C@@H]1C[C@@H](C(=O)N[C@@H]([C@H]2O[C@H](SC)[C@H](O)[C@@H](O)[C@H]2O)[C@@H](C)O)N(C)C1`, the cell viability in the experiment with DLD1 [1] is 1.05 ± 0.12; with HCT116, 1.03 ± 0.021; in the experiment on SW480 [2], 1.035 ± 0.0071. The “TCF/Wnt firefly luciferase reporter signal” value was found to be 0.934 ± 0.015 in the experiment on DLD1 [3] and 1.04 ± 0.083 in the experiment on SW480 [4].
On the same counts, the results for `CC[C@H]1OC(=O)[C@H](C)C(=O)[C@H](C)[C@@H](O[C@@H]2O[C@H](C)C[C@H](N(C)C)[C@H]2O)[C@](C)(OC)C[C@@H](C)C(=O)[C@H](C)[C@H]2N(CCCCn3cnc(-c4cccnc4)c3)C(=O)O[C@]12C` are 0.997 ± 0.018, 0.968 ± 0.1, 1.02 ± 0.04, 1.07 ± 0.05 and 1.07 ± 0.035.
With `O=c1[nH]cc(F)c(=O)[nH]1`, the cell viability in the experiment with DLD1 [1] was 1.03 ± 0.083; in the experiment on HCT116 it was 0.905 ± 0.054; in the experiment on SW480 [2] it was 1.11 ± 0.014. Also, the “TCF/Wnt firefly luciferase reporter signal” value in the experiment with DLD1 [3] is 1.01 ± 0.13; in the experiment with SW480 [4], 0.9685 ± 0.0064.
The like results for `CCN(CCCc1ccccc1)CCCc1ccccc1` were, in that order, 1 ± 0.22, 1.06 ± 0.021, 1.08 ± 0.035, 1 ± 0.036 and 0.916 ± 0.055.
On the same counts, the results for `COc1cc(C)c(C(=O)Oc2cc(C)c(C(=O)O)c(O)c2C)c(O)c1C=O` are 1.06 ± 0.014, 0.9725 ± 0.0021, 1.03 ± 0.014, 1.06 ± 0.078 and 1.12 ± 0.085.
With `CN(C)CC[C@@H](c1ccc(Cl)cc1)c1ccccn1`, the cell viability in the experiment on DLD1 [1] is 1.01 and 0.901; in the experiment on HCT116, 0.96 and 1.04; in the experiment with SW480 [2], 0.968 and 1.01. Further, the “TCF/Wnt firefly luciferase reporter signal” value in the experiment with DLD1 [3] was 0.862 and 1.08; with SW480 [4], 0.778 and 1.05.
Take `C[C@]1(OC(=O)/C=C/c2ccccc2)C[C@@H](O)[C@]2(O)C=CO[C@@H](O[C@@H]3O[C@H](CO)[C@@H](O)[C@H](O)[C@H]3O)[C@@H]21`: the cell viability is 1.035 ± 0.0071 with DLD1 [1], 1.02 ± 0.11 with HCT116 and 1.06 ± 0.05 with SW480 [2]. The “TCF/Wnt firefly luciferase reporter signal” value with DLD1 [3] turned out to be 1.12 ± 0.028; with SW480 [4], 1.03 ± 0.05.
The like results for `CC(N)C12CC3CC(CC(C3)C1)C2` (stereo not given) were, in that order, 1.02 ± 0.028, 0.986 ± 0.02, 0.977 ± 0.025, 0.962 ± 0.03 and 0.9945 ± 0.0078.

Source of the values: the supplement of paper PMC6522484.
